The values that follow come from PubChem BioAssay (NCATS).

Assay [1] concerns the target Muscarinic acetylcholine receptor M1 (Rattus norvegicus) (UniProt P08482). Put plainly: qHTS Assay for Antagonists of Acetylcholine Muscarinic M1 Receptor: Kinetic Measurement of Intracellular Calcium Response (AID 943).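 Also: Fluo-4 calcium signal as peak divided by basal fluorescence over 4 min; series mostly up to about 35 µM; nearly all actives have a fitted effect of over 75% in size.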 The procedure, abridged: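 Intracellular calcium flux, recorded with Fluo-4 in a kinetic plate reader, served as signal; the response to carbachol at EC80 (100 nM final) was taken as maximal over minimal fluorescence after a 10 min compound pre-incubation in rat M1-CHO cells.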

For assay [2] the target is unchanged. As to the kind of experiment: qHTS Assay for Antagonists of Acetylcholine Muscarinic M1 Receptor: Measurement of IP-One Response (AID 944). Also: nearly all actives have a fitted effect of over 75% in size. The method, boiled down:
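Steps: plate transfected CHO-M1 cells overnight; add test compound, 10 min; add carbachol (200 nM, EC80) in stimulation buffer with LiCl; incubate 30 min; add labelled IP1 tracer and anti-IP1 antibody in lysis buffer; read HTRF after 10 min.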

Assay [3] addresses Pyruvate kinase (Leishmania mexicana) (UniProt Q27686). Put plainly: qHTS Validation Assay for Inhibitors of Leishmania Mexicana Pyruvate Kinase (AID 945). Also: potency is read from the fitted curve at half-maximal effect. The procedure, abridged: (§1)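 Pyruvate kinase activity of E451W LmPYK (0.2 nM) was followed as ATP output after 1 h at room temperature with 0.5 mM PEP and 0.1 mM ADP, detected by PKLight luminescence.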
(In general: qHTS replaces the single test concentration by a dilution series.)

The target of assay [4] is Pyruvate kinase PKM (Homo sapiens) (UniProt P14618). Put plainly: qHTS Assay for Activators of Human Muscle Pyruvate Kinase (AID 954; active = well fitted curve in the direction sought with a large enough effect, not every such curve was filed as active). The procedure, abridged: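 Luminescence from a luciferase ATP-detection/stop reagent reported PKM2 activity. Reactions contained 0.1 nM purified human enzyme, 0.5 mM PEP, 0.1 mM ADP and 7 mM MgCl2 at pH 7.2, run 1 h at RT.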
Chain of Pyruvate kinase PKM (Homo sapiens) (P14618 whole entry, looked up): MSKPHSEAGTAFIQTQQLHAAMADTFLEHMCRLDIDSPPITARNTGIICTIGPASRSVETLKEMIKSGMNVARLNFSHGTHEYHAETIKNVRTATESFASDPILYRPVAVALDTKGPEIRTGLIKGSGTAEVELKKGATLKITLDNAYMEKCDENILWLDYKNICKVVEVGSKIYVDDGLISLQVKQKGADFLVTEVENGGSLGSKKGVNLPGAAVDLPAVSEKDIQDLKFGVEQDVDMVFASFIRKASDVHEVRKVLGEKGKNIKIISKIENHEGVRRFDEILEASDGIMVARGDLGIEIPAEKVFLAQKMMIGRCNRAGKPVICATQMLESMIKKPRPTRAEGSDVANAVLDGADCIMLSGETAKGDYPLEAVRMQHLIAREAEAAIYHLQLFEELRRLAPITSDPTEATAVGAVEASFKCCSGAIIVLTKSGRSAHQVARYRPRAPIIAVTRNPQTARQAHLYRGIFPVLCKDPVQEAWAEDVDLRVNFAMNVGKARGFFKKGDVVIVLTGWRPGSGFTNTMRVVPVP
Assay [5] deals with Alpha-galactosidase (Coffea arabica) (UniProt Q42656). As to the kind of experiment: Counterscreen for Glucocerebrosidase Inhibitors: qHTS Assay for Coffee Bean alpha-Galactosidase at pH 4.5 (AID 957). Also: series mostly up to about 77 µM. The method, boiled down: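 AC50 values derive from Hill-equation modeling of concentration-response data, normalized to no-enzyme and full-activity controls. The pH 4.5 citrate assay used 2 nM coffee bean enzyme and 80 uM fluorogenic substrate for 20 min.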
Chain of Alpha-galactosidase (Coffea arabica) (Q42656 whole entry, looked up): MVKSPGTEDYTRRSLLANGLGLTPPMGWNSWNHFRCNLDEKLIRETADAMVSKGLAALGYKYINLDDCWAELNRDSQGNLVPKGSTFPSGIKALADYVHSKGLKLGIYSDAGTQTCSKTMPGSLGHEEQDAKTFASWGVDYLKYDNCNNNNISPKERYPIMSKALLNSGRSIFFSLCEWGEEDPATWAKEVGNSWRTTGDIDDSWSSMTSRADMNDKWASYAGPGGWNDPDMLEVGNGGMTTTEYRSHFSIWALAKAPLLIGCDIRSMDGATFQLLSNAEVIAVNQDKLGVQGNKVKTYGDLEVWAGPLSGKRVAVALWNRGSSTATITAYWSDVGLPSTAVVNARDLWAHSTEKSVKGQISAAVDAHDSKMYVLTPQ
In general terms: The purpose of a counterscreen is to sort out artefacts and off-target activity.

Assay [6] in a line: Confirmation and Secondary Assay for Modulators of Hemoglobin Beta Chain Splicing at IVS2 705 locus (AID 930).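 Also: HeLa cells stably expressing the EGFP-705 splicing reporter; GFP fluorescence per well restored by corrected splicing of the IVS2-705 intron in EGFP; series mostly up to about 46 µM.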 The method, boiled down:
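Assay measures total GFP intensity per well in HeLa EGFP-705 cells after 2 days with compound; mis-splicing normally truncates EGFP, so fluorescence indicates corrected splicing.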

Assay [7] is described as follows: Cell Viability - LYMP2-001 (AID 921).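 Also: cells exposed to compound for 24 h at 37 °C; nearly all actives have a fitted effect of over 70% in size.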 Also: potency is read from the fitted curve at half-maximal effect. The method, boiled down: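 CellTiter-Glo luminescence (intracellular ATP) after 24 hr compound exposure at 37 C, 2500 lymphoblastoid cells/well in complete medium. AC50 fitted with standard Hill equation; tetraoctylammonium bromide positive control.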
Assay [8] is described as follows: MultiTox-Fluor Cytotoxicity Assay - LYMP1-001 - Dead Cells (AID 946).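 Also: cells exposed to compound for 16 h.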 Also: potency is read from the fitted curve at half-maximal effect. The method, boiled down: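 AC50 from Hill fit of concentration-response; data normalized to DMSO (basal) and 15 uM tetraoctylammonium bromide (100%). LYMP1-001 lymphoblastoid cells, 2500/well, 16 hr compound at 37 C; dead-cell protease fluorescence, Ex/Em 485/520.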
Assay [9] can be described thus: MultiTox-Fluor Cytotoxicity Assay - LYMP1-001 - Live Cells (AID 947). Also: potency is read from the fitted curve at half-maximal effect.
Assay [10] can be described thus: Cell Viability - LYMP1-002 - Assay at 16 hr (AID 948). Also: potency is read from the fitted curve at half-maximal effect. The method, boiled down:
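LYMP1-002 human lymphoblastoid cells, 2500/well; 5 hr 37 C; cpd 16 hr 37 C; CellTiter-Glo 30 min RT; luminescence (ATP). Concentration-response, Hill-fit AC50. Pos ctrl tetraoctylammonium bromide.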

Assay [11] can be described thus: MultiTox-Fluor Cytotoxicity Assay - LYMP1-002 - Live Cells (AID 955).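 Also: cells exposed to compound for 16 hours.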 Also: potency is read from the fitted curve at half-maximal effect. The procedure, abridged: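 Cytotoxicity in the human lymphoblastoid line LYMP1-002 is measured as loss of live-cell protease activity after 16 h treatment in complete culture medium. AC50 is derived from Hill-equation fits of qHTS concentration-response data.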
The nature of assay [12]: MultiTox-Fluor Cytotoxicity Assay - LYMP1-002 - Dead Cells (AID 960). Also: nearly all actives have a fitted effect of over 60% in size. Also: potency is read from the fitted curve at half-maximal effect. The procedure, abridged:
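Acute cytotoxicity in a human lymphoblastoid line is scored as rising dead-cell protease signal after 16 hr exposure at 37 C, measured fluorometrically (485/520).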

A short description of assay [13]: MultiTox-Fluor Cytotoxicity Assay - LYMP1-003 - Dead Cells (AID 961).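 Also: cells exposed to compound for 16 h at 37 °C; nearly all actives have a fitted effect of over 70% in size.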 Also: potency is read from the fitted curve at half-maximal effect. The procedure, abridged: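 Human lymphoblastoid LYMP1-003 cells (2500/well) were treated with compounds for 16 hr at 37 C in complete medium. Dead-cell protease release was read by bis-AAF-R110 fluorescence (Ex/Em 485/520). AC50 came from Hill fits, normalized to DMSO and 15 uM tetraoctylammonium bromide.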

The nature of assay [14]: MultiTox-Fluor Cytotoxicity Assay - LYMP1-003 - Live Cells (AID 962).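 Also: cells exposed to compound for 16 hours at 37 °C.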 Also: potency is read from the fitted curve at half-maximal effect. The method, boiled down: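 Cells plated at 2500 per well and incubated 5 hr; compounds added and incubated 16 hr at 37 C; MultiTox-Fluor reagent added for 60 min at room temperature; fluorescence of liberated AFC measured at 405/510 nm.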
Assay [15] in a line: Cell Viability - LYMP1-003 - Assay at 24 hr (AID 963). Also: potency is read from the fitted curve at half-maximal effect. The procedure, abridged: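 Acute toxicity in LYMP1-003 lymphoblastoid cells: 24 hr compound treatment at 37 C, ATP measured with CellTiter-Glo after 30 min at room temperature. AC50 derived by fitting the Hill equation to qHTS titrations.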
Assay [16] deals with Pyruvate kinase PKM (Homo sapiens) (UniProt P14618). As to the kind of experiment: qHTS Assay for Inhibitors of Human Muscle Pyruvate Kinase (AID 958). The procedure, abridged:
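Screening used highly purified human pyruvate kinase M2 under submaximal activity, with PEP at its Km and ADP below Km. After an hour at room temperature, ATP was read by luciferase luminescence.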

Assay [17] has as its target Pyruvate kinase (Leishmania mexicana) (UniProt Q27686). Put plainly: qHTS Validation Assay for Activators of Leishmania Mexicana Pyruvate Kinase (AID 959). The procedure, abridged: as §1

Molecules are shown by their SMILES. Values joined by “and” are separate entries in the source; they are usually repeats but may differ in a detail not shown here. Identical values can stand only once. Inconclusive results are not listed. Active and inactive are the calls of the source. Unless noted, calls follow the shape of the dose curve; as a rule, active = well fitted curve in the direction sought with a large enough effect; inconclusive = small, poorly fitted or top-dose-only effect, or another doubt; inactive = no such curve, though single readings can be large; an effect the other way counts as inactive or inconclusive.

Chain of Muscarinic acetylcholine receptor M1 (Rattus norvegicus) (P08482 whole entry, looked up): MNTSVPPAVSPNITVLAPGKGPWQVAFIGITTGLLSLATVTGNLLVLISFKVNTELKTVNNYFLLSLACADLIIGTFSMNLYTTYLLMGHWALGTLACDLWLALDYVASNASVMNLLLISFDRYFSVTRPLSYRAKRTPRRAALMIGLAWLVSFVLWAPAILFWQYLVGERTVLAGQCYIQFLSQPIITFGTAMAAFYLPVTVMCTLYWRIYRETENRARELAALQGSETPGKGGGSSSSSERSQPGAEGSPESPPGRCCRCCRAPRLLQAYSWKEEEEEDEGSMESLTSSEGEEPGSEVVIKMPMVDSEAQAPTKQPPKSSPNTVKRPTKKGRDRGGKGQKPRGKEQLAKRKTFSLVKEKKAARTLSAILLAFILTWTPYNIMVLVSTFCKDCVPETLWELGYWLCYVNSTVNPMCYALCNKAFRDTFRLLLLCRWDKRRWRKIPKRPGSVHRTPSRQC
Chain of Pyruvate kinase (Leishmania mexicana) (Q27686 2-499 E452W): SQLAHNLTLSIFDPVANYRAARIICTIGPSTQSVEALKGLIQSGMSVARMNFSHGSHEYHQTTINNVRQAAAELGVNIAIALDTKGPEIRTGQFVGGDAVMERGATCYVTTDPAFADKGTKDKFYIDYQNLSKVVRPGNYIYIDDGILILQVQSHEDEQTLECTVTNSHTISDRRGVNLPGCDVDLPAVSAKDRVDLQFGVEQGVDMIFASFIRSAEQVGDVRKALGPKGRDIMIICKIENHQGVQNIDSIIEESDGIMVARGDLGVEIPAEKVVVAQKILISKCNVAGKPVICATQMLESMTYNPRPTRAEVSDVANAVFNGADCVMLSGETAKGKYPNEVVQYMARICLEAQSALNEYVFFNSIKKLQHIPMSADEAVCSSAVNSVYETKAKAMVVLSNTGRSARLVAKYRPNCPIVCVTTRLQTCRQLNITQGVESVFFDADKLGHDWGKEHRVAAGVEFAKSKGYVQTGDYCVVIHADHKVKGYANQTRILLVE

Take `C[C@@H]1O[C@H](C[N+](C)(C)C)CS1`: the Potency entry in assay [1], in assay [2] and in assay [3] was “inactive” in each case. Moreover, the call in assay [4] and in [5] was inactive.

With `[N-]=[N+]=CC(=O)OCC(N)C(=O)O` (stereo not drawn), the call in assay [6] was inactive.

Take `O=[N+]([O-])c1ccccc1`: the Potency result in assay [7], in [8], in [9], in assay [10], in assay [11] and in assay [12] was “inactive” in each case. Besides, the Potency result in [13], in [14] and in assay [15] was “inactive” throughout.

Take `C=CCC1(C(C)CCC)C(=O)N=C(S)NC1=O` (stereo not drawn): the result in assay [6] was inactive.

For the compound `CN1C2CCC1CC(OC(c1ccccc1)c1ccccc1N)C2` (stereo not drawn), the call in assay [6] was inactive.

Consider `Oc1cc(Cl)c(Cl)cc1Cl`, for which the Potency result in [7], in [8], in [9], in assay [10], in assay [11] and in [12] was “inactive” each time. For the same compound, the Potency entry in assay [13], in assay [14] and in [15] was “inactive” in each case.

`C[C@]12CCC(=O)C[C@@H]1CC[C@@H]1[C@@H]2CC[C@]2(C)[C@@H](O)CC[C@@H]12`: the Potency result in assay [7], in assay [9], in assay [10], in [11], in assay [13] and in [14] was “inactive” throughout. The Potency entry in assay [15] is “inactive”.

As for `NC(Cc1ccc(N(CCCl)CCCl)cc1)C(=O)O` (stereo not drawn), the outcome in assay [6] was inactive.

Take `C[N+]1(C)CCC(OC(=O)C(c2ccccc2)c2ccccc2)CC1`: the result in assay [5] was inactive.

For `O=c1c2ccccc2[se]n1-c1ccccc1`, the Potency result in [1], in [2] and in assay [17] was “inactive” throughout. The Potency in [3] and in assay [16] was 10 µM (active) each time. For the same compound, the call in assay [4] was inactive.

`CN(N=O)c1cc(O)ccc1O`: the Potency entry in [1], in [2], in assay [3] and in [16] was “inactive” throughout. Also, the compound was called inactive in assay [5]. Moreover, the Potency in assay [17] was 3.16 µM (active).

On to `CN1CCC(c2c[nH]c3ccc(O)cc23)CC1`, for which the Potency entry in assay [3] was “inactive”. The call in [4] and in assay [5] was inactive.

As for `O=C(O)C(Cl)(Cl)Cl`, the Potency result in assay [7], in assay [8], in assay [9], in assay [10], in [11] and in assay [12] was “inactive” each time. Also, the Potency result in assay [13], in [14] and in assay [15] was “inactive” each time.

Turning to `S=C=S`, the Potency result in assay [7], in [8], in [9], in assay [10], in [11] and in assay [12] was “inactive” each time. In addition, the Potency result in [13], in assay [14] and in [15] was “inactive” throughout.

As for `CCCC(C)C1(CC)C(=O)NC(=O)NC1=O` (stereo not drawn), in [6], the call was inactive.

For the compound `ClC=C(Cl)Cl`, the Potency result in [7], in assay [8], in assay [9], in assay [10], in [11] and in assay [13] was “inactive” throughout. Further, the Potency entry in assay [14] and in [15] was “inactive” throughout.

As for `N#CC(C#N)=Cc1cc(O)c(O)c(O)c1`, in assay [3], the Potency entry was “inactive”. Besides, the call in [4] and in [5] was inactive.

`CC(N)Cc1ccc(O)cc1` (stereo not drawn): the result in [6] was inactive.

Take `CC(C)(C)c1cc(O)ccc1O`: the Potency in assay [7] was 39.8 µM (active). Moreover, the Potency result in assay [8], in [9], in [10], in assay [11], in assay [12] and in assay [13] was “inactive” in each case. In addition, the Potency entry in [14] and in assay [15] was “inactive” each time.

For the compound `O=C(O)c1cc[c]([Hg][Cl])cc1`, the Potency result in assay [1], in assay [2] and in assay [17] was “inactive” throughout. In addition, the Potency in [3] is 3.98 µM (active); in assay [16] it was 2.51 µM (active). In addition, the outcome in assay [4] and in assay [5] was inactive.

For `O=CC=O`, the Potency entry in [7], in assay [8], in [9], in assay [10], in assay [11] and in [12] was “inactive” throughout. Besides, the Potency entry in assay [13], in assay [14] and in [15] was “inactive” throughout.

As for `O=[N+]([O-])c1ccc(F)c([N+](=O)[O-])c1`, the Potency entry in assay [8], in assay [9], in assay [10], in [11], in assay [12] and in [13] was “inactive” each time. Also, the Potency entry in assay [14] and in assay [15] was “inactive” each time.

For the compound `C[CH2][Hg][S]c1ccccc1C(=O)O`, the call in [6] was inactive.

Turning to `ClCC1CO1` (stereo not drawn), the Potency entry in [8], in assay [10], in assay [11], in assay [12], in assay [13] and in assay [14] was “inactive” each time. The Potency result in assay [15] was “inactive”.

Turning to `CC(C)CCON=O`, the Potency entry in assay [7], in [8], in [10], in [11], in [12] and in assay [13] was “inactive” throughout. The Potency entry in assay [14] and in [15] was “inactive” in each case.

As for `O=C1C2CC=CCC2C(=O)N1SC(Cl)(Cl)Cl` (stereo not drawn), the Potency in assay [7] is 2 µM (active) and 5.01 µM (active); in [8], 10 µM (active); in assay [9] it was 12.6 µM (active); in [10], 7.94 µM (active) and 10 µM (active); in [11], 6.31 µM (active) and 5.01 µM (active); in [12] it was 5.01 µM (active). Also, the Potency is 10 µM (active) and 7.94 µM (active) in assay [13]; 12.6 µM (active) and 10 µM (active) in [14]; 12.6 µM (active) in [15].

`COc1ccc(OC)c(C(O)C(C)N)c1` (stereo not drawn): the result in assay [6] was inactive.

Turning to `CC(C)Nc1ccc(Nc2ccccc2)cc1`, the Potency is 12.6 µM (active) in [7]; 31.6 µM (active) in assay [9]; 39.8 µM (active) in assay [10]; 25.1 µM (active) in assay [11]; 25.1 µM (active) in assay [13]; 50.1 µM (active) in assay [14]. For the same compound, the Potency in assay [15] is 50.1 µM (active).

Take `Clc1ccc(Cl)cc1`: the outcome in assay [6] was inactive.
